Compounds with a hit are over-represented: about 21% of the library has one in this group of screens.
NS1 inh: blocks influenza NS1 protein function | Potency, µM (series often up to 46.1 µM), for inactives: at the highest dose activity, positive = more growth | 0.4% of 270,000 active | AID 2326; calls by dose curve; note: potency is the fitted concentration of half-maximal effect; actives are rising curves; nearly all actives have a fitted effect of over 50% in size
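OD600 was taken as the measure of yeast growth restored by compound in an NS1-expressing S. cerevisiae strain. Cells had been washed out of glucose medium and diluted 1:100 into galactose -URA medium, pH 6.0.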
CHX counter: affects cycloheximide protein synthesis inhibition readout, counter-screen. cell reporter, cycloheximide protein synthesis inhibition counterscreen. max response, %. AID 2314. 12% of 300,000 active; in the data active = max response mostly above about 13%, no sharp cut-off; inactive = mostly below about 14%; note: read at 38.3 µM for the half of the compounds with a filed dose; 0% is about no effect
Pf growth 48h: P. falciparum growth inhibition at 48 hours (one generation) | 5.9% of 310,000 active | Potency, µM (series often up to 28.7 µM), for the others: at the top dose activity change, negative = inhibition, hits mostly inhibitors | P. falciparum luciferase growth in erythrocytes, 48 h; note: potency is the fitted concentration of half-maximal effect; % is set by controls: 0 for no effect and ±100 for the full control effect
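A one-generation exposure of luciferase-tagged malaria parasites in RPMI 1640/Albumax erythrocyte culture, 37 C and 5% CO2. Inhibition is inferred from decreased luminescence after adding detection reagent.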
Pf growth 96h: P. falciparum growth inhibition at 96 hours; P. falciparum luciferase reporter growth, 96 h; Potency, µM (doses to about 28.7 µM), for inactives: top-dose activity change, negative = inhibition, usual class: inhibitors; 6.9% of 320,000 active; AID 504834; note: potency is the fitted concentration of half-maximal effect; % is set by controls: 0 for no effect and ±100 for the full control effect
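P. falciparum expressing integrated firefly luciferase grown in erythrocytes (2% hematocrit, 0.05% parasitemia final) with compounds for 96 hours at 37 C, 5% CO2. Growth inhibition read as loss of luminescence after adding luciferase detection reagent.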
Shiga inhibitor: Shiga toxin inhibition; Vero cells, Shiga toxin protein synthesis inhibition reporter; inhibition, % at 38.7 µM; 9.2% of 290,000 active; in the data active = inhibition mostly above about 28%, no sharp cut-off; inactive = mostly below about 43%; note: 0% is about no effect
Numbers without * were called inactive; i = inactive; ? = inconclusive; nt = not tested or not shown; [ ] = dose if it differs, or a comment. Unless noted, calls come from the whole dose curve; as a rule, active = well fitted inhibition curve with a large enough effect; inconclusive = small, poorly fitted or top-dose-only effect, or another doubt; inactive = no such curve, though single readings can be large or run the other way.

SMILES | NS1 inh | CHX counter | Pf growth 48h | Pf growth 96h | Shiga inhibitor
CN(CC(=O)N1CCc2ccccc21)S(=O)(=O)c1ccc(Br)s1 | -6% | 9 | nt | 390% | 29
CN(C)CCCN(C(=O)c1cccs1)c1nc(-c2ccccc2)cs1 | 1% | -3 | ? | ? | 14
O=C(C1CC=CCC1)N1CCC(CO)(Cc2ccc(Cl)cc2)CC1 (stereo not given) | -2% | -1 | ? | ? | 6
O=[N+]([O-])c1ccc(N/N=C2\CC3CC=CC23)c([N+](=O)[O-])c1 (stereo not given) | nt | 5 | 25% | 25% | 44
CC1CCN(C(=O)c2cc(-c3ccccc3O)on2)CC1 | -110% | 39* | nt | 1% | 85*
Cc1noc(C)c1S(=O)(=O)N(CC(=O)NCc1ccc(F)cc1)c1ccc(C(C)C)cc1 | 2% | -1 | ? | -4% | -7
CCCCOC(=O)Nc1ccc(S(=O)(=O)Nc2nc(C)cc(C)n2)cc1 | 6% | -2 | -5% | ? | -16
COc1ccc(C(=O)OCN2C(=O)c3ccccc3C2=O)cc1 | 1% | 2 | 24% | -2% | 2
COc1ccc(N2CCN(C(=O)Cn3c(=O)[nH]c4ccccc4c3=O)CC2)cc1 | nt | -2 | 12% | 10µM* | -5
C#CCOCCOCCOCCNc1nc(N2CCN(C(=O)C([C@@H](C)CC)n3cc(C(N)Cc4ccc(O)cc4)nn3)CC2)nc(N2CCN(C(=O)[C@H](CCC(=O)O)n3cc(C(N)CO)nn3)CC2)n1 (stereo not given in full) | 2% | -2 | 3% | 18% | -4
O=C(c1cc(-c2ccccc2)nn1-c1ccccc1)N1CCN(S(=O)(=O)c2cccc(F)c2)CC1 | nt | nt | 6% | ? | nt
COc1ccc(-c2noc(N3CCCC(C(=O)Nc4ccccc4F)C3)n2)cc1 (stereo not given) | -8% | 6 | 5% | 10µM* | 2
CCCN(CC(=O)Nc1cccc(Br)c1)CC(=O)Nc1ccc(F)c(F)c1F | -10% | -2 | ? | 3.7µM* | -11
Oc1ccc2ccccc2c1CN1CCN(C/C=C/c2ccccc2)CC1 | -21% | 2 | ? | 9.3µM* | -4
CCN(CC)C(=O)Oc1ccc2c(c1)O/C(=C\c1ccco1)C2=O | -7% | 27* | 0% | 0% | 49*
Cc1ccc(CNS(=O)(=O)c2cc(F)ccc2CN2C(=O)c3cccnc3C2=O)o1 | 1% | 3 | 26% | ? | 16
CCOc1cccc2cc(-c3csc(NC(=O)CCC(=O)N4CCN(C)CC4)n3)c(=O)oc12 | -5% | nt | nt | nt | nt
O=C(COC(=O)c1ccc(S(=O)(=O)NCc2ccco2)cc1)Nc1ccccc1 | nt | nt | 20% | 38% | nt
CCOC(=O)c1cn(CC)c2cc(N3CCN(C)CC3)c(F)cc2c1=O | 4% | -4 | 12µM* | ? | -6
Cc1ccsc1/C=N/N1CCN(c2ccccn2)CC1 | -37% | 31* | 96% | 43% | 55*
COc1cccc(C(=O)OC(C)CN2CCCC2)c1 (stereo not given) | -6% | -3 | -4% | 4.1µM* | -13
CN(C)CCCN1C(=O)C2CCc3[nH]c4ccccc4c3C2C1=O (stereo not given) | 1% | -2 | 17% | 2.9µM* | -9
COc1ccc(C(C#N)C2(C)OCCO2)cc1OC (stereo not given) | 12% | 6 | 15% | -3% | 14
Cc1cc(C(=O)N/N=C/c2cccc(OC(=O)c3ccco3)c2)n[nH]1 | 7% | 46* | 27% | ? | 34
CCCC(C)C(=O)Nc1ccc(S(=O)(=O)Nc2nccs2)cc1 (stereo not given) | 4% | -3 | 20% | 35% | 29
SMILES | NS1 inh | CHX counter | Pf growth 48h | Pf growth 96h | Shiga inhibitor
Fc1ccc(CCNC(=S)Nc2ccc(F)cc2)cc1 | -21% | 36* | 5% | 23% | 47*
Cc1cc(Cl)c2oc(C(=O)NCCN3CCCCC3CO)c(C)c2c1 (stereo not given) | 17% | 15* | ? | 13µM* | 27
O=c1c2ccccc2nc2ccccn12 | nt | 42* | 176% | 22% | 70*
CCCC(CCC(=O)Nc1cccc([N+](=O)[O-])c1)C(=O)O (stereo not given) | 3% | -2 | 39% | 3% | -8
Cc1cccc2c1N(CCOc1ccc(C(C)(C)C)cc1)C(=O)C2=O | 14% | -2 | 10µM* | 23% | -8
CN1CCN(CCCNC(=O)C2CC(=O)N(C3CCCCC3)C2)CC1 (stereo not given) | -4% | 0 | 15% | 0% | 1
CCCOc1ccc(/C=C/C(=O)NC2CCCCC2)cc1 | 10% | 6 | ? | -1% | 16
COc1cc(-c2noc(C3CCCN(C(=O)c4c(F)cccc4F)C3)n2)cc(OC)c1OC (stereo not given) | -2% | -3 | ? | 1% | nt
CCN(CC)CCCN1C(=O)C(O)=C(C(C)=O)C1c1ccc(OC)cc1OC (stereo not given) | 6% | nt | nt | nt | nt
Cc1cc(C)cc(NC(=O)C(OC(=O)c2cccs2)c2ccccc2)c1 (stereo not given) | -14% | 14 | 19% | 21% | -4
Cc1nc2ccc(NC(=O)CCS(=O)(=O)c3ccccc3)cc2s1 | 24% | 47* | ? | ? | 94*
O=C(CCc1c[nH]c2ccccc12)NCCc1ccc2c(c1)OCCO2 | -3% | 17 | ? | -17% | 84*
CCOc1ccccc1OCCCC(=O)Nc1ccc(OC)nc1 | -18% | 3 | -8% | ? | 2
O=C(Nc1cccnc1)OC1CCCC1 | nt | 22* | 60% | 30% | 40
COCC(C)n1c(SCc2ccc(C(=O)OC)cc2)nc2ccccc2c1=O (stereo not given) | -56% | 1 | ? | ? | -6
O=c1c(-c2ccccc2)c[nH]n1-c1cccc([N+](=O)[O-])c1 | -4% | 22* | ? | ? | 77*
O=C(N/N=C/c1cccc(Oc2ccccc2)c1)c1cccc(O)c1 | 0% | 35* | 2% | ? | 58*
S=C(Nc1ccccc1)N1CCN(C/C=C/c2ccccc2)CC1 | 0% | -2 | -11% | 5% | -4
Cc1nn(-c2ccc(C(=O)NCC(c3ccco3)N3CCCC3)cc2)c(C)c1Cl (stereo not given) | nt | nt | ? | 0.83µM* | nt
COc1ccc(NC(=O)c2cnc3sccn3c2=O)cc1OC | -6% | nt | nt | nt | nt
Cc1cnc(C(=O)OCC(=O)NCc2cccc(Cl)c2)cn1 | nt | nt | -3% | 4% | nt
CCCn1c(C(C)Nc2nc(-c3cccc(Br)c3)cs2)nc2ccccc21 (stereo not given) | 1% | 2 | -10% | ? | -1
COc1ccc(C(=O)Sc2ccc(Cl)cc2)cc1OC | 1% | 8 | -29% | 187% | 12
C/C=C/Cn1c(N(C)Cc2ccccc2)nc2c1c(=O)[nH]c(=O)n2C | ? | 1 | ? | 8.3µM* | -12
COC(=O)c1ccc(/C=C2/SC(=S)N(CCCC(=O)Nc3ccc(O)cc3)C2=O)cc1 | 16% | 11 | ? | ? | -10
COc1ccc(CN2CC[C@H]3C=CCc4cccc(c43)C2)cc1 | nt | nt | 3.7µM* | ? | nt
COc1ccc(NC2CCCN(C(=O)c3cn(C)c4ccccc34)C2)cc1 (stereo not given) | 2% | 9 | -7% | 0% | -5
NC[C@@H]1O[C@H](C23CC4CC(CC(C4)C2)C3)Cc2c1ccc(O)c2O | 6% | -5 | 9.3µM* | 5.9µM* | 14
Nc1ccccc1CNc1nc(NCCO)nc2c1ncn2CCN1CCOCC1 | 1% | 11 | 6% | -4% | 29
COc1cc(CCCN2C(N)=NC[C@H]2Cc2ccc(O)cc2)cc(OC)c1OC | -6% | -6 | 8.3µM* | 2.3µM* | -5

Source: PubChem
